Activity calls are given as the source filed them. Rule for the calls: active = hit-call score of the fitted dose curve at least 0.9, where 1 is the maximum; inactive = score below 0.9.
Assays:
Settings in all cases: mRNA level, 48 h; actives raise or lower the signal
[1] = read-out: Alpha-fetoprotein (AFP) gene, AFP (gene 174); test: LTEA_HepaRG_AFP: Life Technologies and Expression Analysis (LTEA) Assay for Alpha-fetoprotein (AFP) gene using HepaRG (AID 2283472)
Outline: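 Differentiated human HepaRG cells exposed 48 h in serum-free induction medium, 8-point half-log series from 100 uM in 0.5% DMSO, duplicate. AFP mRNA by qRT-PCR, normalized to ACTB, GAPDH, POLR2A; bidirectional fit vs DMSO.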

BCL2L11 (gene 10018) = test: LTEA_HepaRG_BCL2L11: Life Technologies and Expression Analysis (LTEA) Assay for Bcl-2 (BCL2L11) gene using HepaRG (AID 2283473)
Outline: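 Cells were plated, cultured 48 h, switched to serum-free induction medium, then dosed in duplicate for 48 h at eight half-log concentrations up to 100 uM. Lysates underwent RNA isolation and TaqMan qRT-PCR; gain or loss versus DMSO was fitted.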

[2] = read-out: Apolipoprotein A-V (APOA5) gene, APOA5 (gene 116519); test: LTEA_HepaRG_APOA5: Life Technologies and Expression Analysis (LTEA) Assay for Apolipoprotein A-V (APOA5) gene using HepaRG (AID 2283474)
Outline: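 Human liver HepaRG cells are treated 48 h with test chemicals (100 uM top, half-log dilutions, 0.5% DMSO). APOA5 mRNA induction or loss is measured by qRT-PCR relative to vehicle.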

[3] = read-out: Apoptosis regulator Bcl-2 (Homo sapiens) (UniProt P10415); test: LTEA_HepaRG_BCL2: Life Technologies and Expression Analysis (LTEA) Assay for Bcl-2 gene using HepaRG (AID 2283475)
Outline: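 Differentiated human HepaRG cells in serum-free induction medium exposed 48 h, in duplicate, to 8-point half-log series from 100 uM in 0.5% DMSO. BCL2 mRNA by qRT-PCR (TaqMan/Fluidigm), normalized to ACTB, GAPDH, POLR2A; bidirectional fit against DMSO.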

[4] = read-out: Bcl-2 (BID) gene, BID (gene 637); test: LTEA_HepaRG_BID: Life Technologies and Expression Analysis (LTEA) Assay for Bcl-2 (BID) gene using HepaRG (AID 2283476)
Outline: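 Gene expression by qRT-PCR in HepaRG cells after 48 h exposure, duplicate wells, eight half-log concentrations topping at 100 uM in 0.5% DMSO. Normalized to ACTB, GAPDH, POLR2A; bidirectional fitting relative to DMSO.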

Caspase-3 (Homo sapiens) = Caspase-3 (Homo sapiens) (UniProt P42574); test: LTEA_HepaRG_CASP3: Life Technologies and Expression Analysis (LTEA) Assay for cysteine-aspartic acid protease (CASP3) using HepaRG (AID 2283477)
Caspase-3 (Homo sapiens), sequence (P42574 whole entry, looked up): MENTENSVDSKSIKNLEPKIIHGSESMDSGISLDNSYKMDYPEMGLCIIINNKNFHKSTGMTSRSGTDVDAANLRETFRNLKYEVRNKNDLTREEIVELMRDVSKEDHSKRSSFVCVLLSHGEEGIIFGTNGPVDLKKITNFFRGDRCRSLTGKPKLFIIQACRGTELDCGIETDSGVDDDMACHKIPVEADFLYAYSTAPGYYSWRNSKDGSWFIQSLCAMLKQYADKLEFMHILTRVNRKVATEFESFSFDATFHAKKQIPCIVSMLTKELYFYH
Outline: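 In HepaRG liver cells dosed for 48 h at up to 100 uM (eight-point, duplicate), CASP3 expression changes are scored by qRT-PCR. Activity is fitted in both directions with 0.5% DMSO as baseline.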

[5] = read-out: Cytochrome P450 (CYP24A1), CYP24A1 (gene 1591); test: LTEA_HepaRG_CYP24A1: Life Technologies and Expression Analysis (LTEA) Assay for Cytochrome P450 (CYP24A1) using HepaRG (AID 2283478)
Outline: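 Human liver HepaRG cultures receive each chemical for 48 h across an eight-point half-log series topping at 100 uM in 0.5% DMSO. Induction or suppression of CYP24A1 mRNA is scored relative to vehicle after housekeeping-gene normalization.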

[6] = read-out: Cytochrome P450 (CYP1A2), CYP1A2 (gene 1544); test: LTEA_HepaRG_CYP1A2: Life Technologies and Expression Analysis (LTEA) Assay for Cytochrome P450 (CYP1A2) using HepaRG (AID 2283479)
Outline: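 Assesses CYP1A2 mRNA in human HepaRG liver cells after 48 h chemical exposure at up to 100 uM. Values come from qRT-PCR with bidirectional curve fitting relative to DMSO.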

[7] = read-out: cysteine-aspartic acid protease (CASP8), CASP8 (gene 841); test: LTEA_HepaRG_CASP8: Life Technologies and Expression Analysis (LTEA) Assay for cysteine-aspartic acid protease (CASP8) using HepaRG (AID 2283480)
Outline: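 Differentiated human HepaRG cells, plated 48 h then switched to serum-free induction medium, were exposed in duplicate for 48 h to 8 half-log concentrations up to 100 uM in 0.5% DMSO. CASP8 mRNA was quantified by qRT-PCR, normalized to ACTB/GAPDH/POLR2A.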

[8] = read-out: Cytochrome P450 (CYP2B6), CYP2B6 (gene 1555); test: LTEA_HepaRG_CYP2B6: Life Technologies and Expression Analysis (LTEA) Assay for Cytochrome P450 (CYP2B6) using HepaRG (AID 2283481)
Outline: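 Using 48 h treatment of HepaRG cells in serum-free induction medium, concentrations spanned half-log steps from 100 uM in 0.5% DMSO vehicle. CYP2B6 mRNA induction or loss is scored by qRT-PCR against DMSO.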

CYP2C8 (gene 1558) = test: LTEA_HepaRG_CYP2C8: Life Technologies and Expression Analysis (LTEA) Assay for CYP2C8 using HepaRG (AID 2283483)
Outline: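 Differentiated human HepaRG cells were exposed for 48 h in serum-free induction medium to eight half-log concentrations up to 100 uM in 0.5% DMSO, in duplicate. CYP2C8 mRNA was measured by TaqMan qRT-PCR, normalized to ACTB, GAPDH and POLR2A, and fitted bidirectionally against DMSO.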

CYP2C9 (gene 1559) = test: LTEA_HepaRG_CYP2C9: Life Technologies and Expression Analysis (LTEA) Assay for CYP2C9 using HepaRG (AID 2283484)
Outline: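 Differentiated human HepaRG cells were exposed 48 h in serum-free induction medium to eight half-log concentrations up to 100 uM in 0.5% DMSO. CYP2C9 mRNA was measured by qRT-PCR, normalized to ACTB, GAPDH and POLR2A, and fitted bidirectionally against DMSO.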

CYP2E1 (gene 1571) = test: LTEA_HepaRG_CYP2E1: Life Technologies and Expression Analysis (LTEA) Assay for CYP2E1 using HepaRG (AID 2283485)
Outline: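 HepaRG cells, plated 48 h, then exposed 48 h in serum-free induction medium to eight half-log concentrations from 100 uM in 0.5% DMSO, duplicate. CYP2E1 mRNA by qRT-PCR, normalized to ACTB/GAPDH/POLR2A; bidirectional fit versus DMSO.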

CYP4A11 (gene 1579) = test: LTEA_HepaRG_CYP4A11: Life Technologies and Expression Analysis (LTEA) Assay for CYP4A11 using HepaRG (AID 2283486)
Outline: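 Readout is CYP4A11 mRNA induction or suppression (qRT-PCR, ACTB/GAPDH/POLR2A normalization) in human HepaRG cells after 48 h chemical treatment, concentrations to 100 uM in 0.5% DMSO, fitted bidirectionally against vehicle.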

[9] = read-out: Cytochrome P450 3A4 (Homo sapiens) (UniProt P08684); test: LTEA_HepaRG_CYP3A4: Life Technologies and Expression Analysis (LTEA) Assay for CYP3A4 using HepaRG (AID 2283487)
Outline: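 Differentiated HepaRG cells, plated 48 h, then dosed 48 h in serum-free induction medium with 0.5% DMSO, 8 half-log concentrations up to 100 uM, duplicate. CYP3A4 mRNA by qRT-PCR, normalized to ACTB/GAPDH/POLR2A; bidirectional fit versus DMSO.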

[10] = read-out: DNA damage-inducible transcript 3 (DDIT3), DDIT3 (gene 1649); test: LTEA_HepaRG_DDIT3: Life Technologies and Expression Analysis (LTEA) Assay for DNA damage-inducible transcript 3 (DDIT3) using HepaRG (AID 2283488)
Outline: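 HepaRG cells, 48 h after plating, exposed 48 h in serum-free induction medium to 8 half-log concentrations up to 100 uM in 0.5% DMSO, in duplicate. DDIT3 mRNA measured by TaqMan qRT-PCR, normalized to ACTB, GAPDH and POLR2A. Fitted bidirectionally against DMSO.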

[11] = read-out: Pro-epidermal growth factor (Homo sapiens) (UniProt P01133); test: LTEA_HepaRG_EGF: Life Technologies and Expression Analysis (LTEA) Assay for Epidermal growth factor (EGF) using HepaRG (AID 2283489)
Outline: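 EGF expression changes in human HepaRG cells are scored by bidirectional fitting relative to 0.5% DMSO controls. Chemicals are tested at eight half-log concentrations up to 100 uM for 48 h in serum-free induction medium.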

[12] = read-out: Early growth response protein 1 (EGR1) transcription factor, EGR1 (gene 1958); test: LTEA_HepaRG_EGR1: Life Technologies and Expression Analysis (LTEA) Assay for Early growth response protein 1 (EGR1) transcription factor using HepaRG (AID 2283490)
Outline: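 Differentiated human HepaRG cells in serum-free induction medium were exposed in duplicate for 48 h to eight concentrations (top 100 uM, half-log steps) in 0.5% DMSO. EGR1 mRNA was quantified by qRT-PCR, normalized to ACTB, GAPDH and POLR2A, and fitted bidirectionally versus DMSO.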

[13] = read-out: Ezrin (EZR), EZR (gene 7430); test: LTEA_HepaRG_EZR: Life Technologies and Expression Analysis (LTEA) Assay for Ezrin (EZR) using HepaRG (AID 2283491)
Outline: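 EZR transcript levels came from Fluidigm qRT-PCR and were normalized to three housekeeping genes after 48 h chemical exposure of HepaRG cells. Dosing used an 8-point half-log series with a 100 uM top concentration in 0.5% DMSO, tested in duplicate; both directions were fitted versus vehicle.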

[14] = read-out: Cytochrome P450 2C19 (Homo sapiens) (UniProt P33261); test: LTEA_HepaRG_CYP2C19: Life Technologies and Expression Analysis (LTEA) Assay for CYP2C19 using HepaRG (AID 2283482)
Outline: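 Human HepaRG liver cells received test chemicals for 48 h (highest 100 uM, half-log dilutions in 0.5% DMSO). CYP2C19 mRNA induction or loss is read by multiplexed qRT-PCR and fitted in both directions versus vehicle.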

Measured: AC50

Cytochrome P450 3A4 (Homo sapiens), sequence (P08684 whole entry, looked up): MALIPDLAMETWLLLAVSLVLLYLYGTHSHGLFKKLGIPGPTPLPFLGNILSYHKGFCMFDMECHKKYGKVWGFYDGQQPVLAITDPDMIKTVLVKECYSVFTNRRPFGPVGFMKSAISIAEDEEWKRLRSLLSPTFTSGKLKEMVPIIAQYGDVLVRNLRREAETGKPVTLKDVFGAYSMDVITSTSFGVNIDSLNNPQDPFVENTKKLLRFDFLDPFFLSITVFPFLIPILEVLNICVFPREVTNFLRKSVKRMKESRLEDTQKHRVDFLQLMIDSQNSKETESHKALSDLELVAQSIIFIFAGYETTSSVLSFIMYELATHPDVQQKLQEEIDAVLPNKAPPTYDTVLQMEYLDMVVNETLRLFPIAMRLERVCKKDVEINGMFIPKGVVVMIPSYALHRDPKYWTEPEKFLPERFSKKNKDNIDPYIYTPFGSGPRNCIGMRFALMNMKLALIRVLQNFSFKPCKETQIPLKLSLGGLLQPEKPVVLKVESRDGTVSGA
Apoptosis regulator Bcl-2 (Homo sapiens), sequence (P10415 whole entry, looked up): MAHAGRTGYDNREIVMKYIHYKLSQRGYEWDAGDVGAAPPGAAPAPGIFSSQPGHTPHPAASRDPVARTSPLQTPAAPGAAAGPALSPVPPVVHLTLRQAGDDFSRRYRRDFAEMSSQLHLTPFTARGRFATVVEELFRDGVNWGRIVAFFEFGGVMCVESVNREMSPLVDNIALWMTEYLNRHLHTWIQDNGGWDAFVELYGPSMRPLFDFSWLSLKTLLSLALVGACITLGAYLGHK
Cytochrome P450 2C19 (Homo sapiens), sequence (P33261 whole entry, looked up): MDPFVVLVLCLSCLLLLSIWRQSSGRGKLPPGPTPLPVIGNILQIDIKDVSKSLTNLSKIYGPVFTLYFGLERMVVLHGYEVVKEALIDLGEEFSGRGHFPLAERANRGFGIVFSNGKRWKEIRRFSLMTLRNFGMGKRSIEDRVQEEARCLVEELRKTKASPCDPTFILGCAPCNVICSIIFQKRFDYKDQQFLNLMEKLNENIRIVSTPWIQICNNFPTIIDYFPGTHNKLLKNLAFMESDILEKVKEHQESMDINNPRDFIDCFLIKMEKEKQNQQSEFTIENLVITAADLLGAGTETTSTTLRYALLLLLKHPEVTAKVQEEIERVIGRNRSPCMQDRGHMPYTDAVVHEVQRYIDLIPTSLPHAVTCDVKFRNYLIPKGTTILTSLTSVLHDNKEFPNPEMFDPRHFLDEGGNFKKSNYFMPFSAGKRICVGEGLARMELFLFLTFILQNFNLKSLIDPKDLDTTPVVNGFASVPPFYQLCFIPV

CCCCC(CC)COC(=O)c1ccc(C(=O)OCC(CC)CCCC)c(C(=O)OCC(CC)CCCC)c1 (configuration not stated)
not listed: [14]
inactive: all other assays above

CCCCCCCCn1sccc1=O
active: [1] 79.5 µM | [2] 82.9 µM | [8] 87 µM | CYP2C8 (gene 1558) 85.9 µM | CYP2C9 (gene 1559) 85.3 µM | CYP2E1 (gene 1571) 84.2 µM | CYP4A11 (gene 1579) 91.1 µM | [9] 81.4 µM
not listed: [14]
inactive: all other assays above

[O-][Cl+]O
not listed: [11] | [14]
inactive: all other assays above

CCCCCCCCOC(=O)c1ccc(C(=O)OCCCCCCCC)c(C(=O)OCCCCCCCC)c1
active: [6] 50.5 µM | [8] 22.4 µM
not listed: [14]
inactive: all other assays above

Clc1ccc(Cl)c(Cl)c1
active: [1] 50 µM | [2] 50 µM | [4] 50 µM | Caspase-3 (Homo sapiens) 50 µM | CYP2E1 (gene 1571) 50 µM | [10] 9.92 µM
not listed: [14]
inactive: all other assays above

Nc1ccc(Cl)cc1N
inactive: [4] | Caspase-3 (Homo sapiens) | [5] | [7] | [11] | [13]
active: [1] 22.5 µM | BCL2L11 (gene 10018) 18.9 µM | [2] 16.2 µM | [3] 28.8 µM | [6] 0.811 µM | [8] 21.6 µM | [14] 28.6 µM | CYP2C8 (gene 1558) 25.1 µM | CYP2C9 (gene 1559) 24.6 µM | CYP2E1 (gene 1571) 19.5 µM | CYP4A11 (gene 1579) 23.2 µM | [10] 50 µM | [12] 12.9 µM

COP(=S)(OC)SCN1C(=O)c2ccccc2C1=O
active: [6] 22.3 µM | [8] 50 µM
not listed: [14]
inactive: all other assays above

— PubChem BioAssay (EPA / NIEHS)
